Laboratory results as given in the supplement of paper PMC9588786.
± gives the standard deviation of the averaged measurements.

Test system: HT-1080
Test: relative cell viability with RSL3 co-treatment (fraction of control); higher = stronger protection from RSL3-induced ferroptosis (higher viability)
Conditions: 10 µM
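Note: viability read as CCK-8 absorbance at 450 nm in cells co-exposed to the GPX4 inhibitor RSL3, relative to a 0.01% DMSO vehicle control.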

| Structure (SMILES) | relative cell viability |
| --- | --- |
| CC(C)n1nc(-c2cc3cc(O)ccc3[nH]2)c2c(N)ncnc21 [Torkinib (PP242)] | 0.833 ± 0.12 |
| COCCOc1cnc2ccn([C@H](C)c3nnc4c(F)cc(-c5cnn(C)c5)cn34)c(=O)c2c1 | 0.7767 ± 0.0058 |
| CC(C)CCN1c2nc(Nc3cc(F)c(O)c(F)c3)ncc2N(C)C(=O)C1C (stereo not drawn) | 0.717 ± 0.14 |
| C=CC(=O)Nc1cccc(Nc2nc(Nc3ccc(N4CCN(C(C)=O)CC4)cc3OC)ncc2C(F)(F)F)c1 [Rociletinib (CO-1686, AVL-301)] | 0.573 ± 0.2 |
| CCOc1cc(C(=O)N2CCC(N3CCN(C)CC3)CC2)ccc1Nc1ncc2c(n1)N(C1CCCC1)c1ccccc1C(=O)N2C | 0.457 ± 0.031 |
| C=CC(=O)Nc1cc(Nc2nccc(-c3cn(C)c4ccccc34)n2)c(OC)cc1N(C)CCN(C)C [Osimertinib (AZD9291)] | 0.403 ± 0.068 |
| CCN(CC)CCCC(C)Nc1nc(C)cc(Nc2ccc3nc(C)cc(N)c3c2)n1 (stereo not drawn) | 0.583 ± 0.15 |
| OCCn1cc(-c2ccc3c(c2)CC/C3=N\O)c(-c2ccncc2)n1 | 0.687 ± 0.13 |
| CC1(C)CNc2cc(NC(=O)c3cccnc3NCc3ccncc3)ccc21 [Motesanib Diphosphate (AMG-706)] | 0.533 ± 0.21 |
| CC(C)N(CCC(=O)c1ccc2ccccc2c1)Cc1ccccc1 | 0.863 ± 0.12 |
| CCOc1cc(N2CCC(O)CC2)ccc1Nc1ncc2c(n1)N(C)c1ccccc1C(=O)N2C | 0.793 ± 0.015 |
| COc1cc2c(Oc3ccc(NC(=O)C4(C(=O)Nc5ccc(F)cc5)CC4)cc3F)ccnc2cc1OCCCN1CCOCC1 | 0.287 ± 0.064 |
| COc1cc2nccc(Oc3ccc(NC(=O)NC4CC4)c(Cl)c3)c2cc1C(N)=O [Lenvatinib (E7080)] | 0.56 ± 0.12 |
